Data on 56 compounds can be found in PubChem BioAssay AID463173 (ICCB-Longwood Screening Facility, Harvard Medical School, 2010).

Out of some 52,000 compounds screened, about 1,700 (3.3%) were called active. No stated cut-off is given here; in the data, active means survival mostly below about 52% (no sharp cut-off); inactive means mostly above about 56%. Many of the other results were omitted from the sample, so actives are more common in it than they were.

The subject of the experiment is Wild type. In words: S. aureus survival, RN4220 and DeltatarO strains – OD600, teichoic acid synthesis inhibitors, primary screen (AID 463173). The conditions noted are these: S. aureus RN4220 wild type/DeltatarO growth, OD600, 18 h, hits give low values, screened at 18.75 µg/mL (by protocol).
Regarding `CCOc1ccc2nc(N3CCCC(C(=O)Nc4ccc(OC)c(Cl)c4)C3)sc2c1` (stereo unspecified), the survival is 89% (inactive).

On to `CCCCN(CCCC)CC(O)Cn1cc(/C=C/C(=O)c2ccccc2)c2ccccc21` (stereo unspecified), for which the survival was 18% (active).

As to `CC1=Nc2ccccc2N=C(C)C1`, the survival is 115% (inactive).

Take `Cc1cc(C)c(NS(=O)(=O)c2ccc3c(c2)NC(=O)CCS3)c(C)c1`: the survival was 60% (inactive).

With `CCOc1ccc(NC(=O)CN2C(=O)c3ccccc3Sc3ccc(C(=O)OC)cc32)cc1`, the survival is 81% (inactive).

As to `CC1CCN(C(=O)CSc2nc(-c3ccc(F)cc3)cc(C(F)(F)F)n2)CC1`, the survival is 11% (active).

As to `CCCN(C(=O)C(C)C)c1nnc(-c2cc(OC)c(OC)c(OC)c2)s1`, the survival was 120% (inactive).

`CC1CCN(CCCNC(=O)c2cc(Sc3ccc(F)cc3)nc3ccccc23)CC1`: the survival is 74% (inactive).

Regarding `CCOc1ccccc1N(CC)C(=O)c1cc2ccc3cccnc3c2[nH]1`, the survival is 74% (inactive).

`Cc1ccc(C(=O)c2sc(Nc3ccc(F)cc3)c(C#N)c2N)cc1`: the survival is 108% (inactive).

For the compound `COc1ccc(-c2noc(N3CCC(C(=O)N4CCN(c5ccccc5F)CC4)CC3)n2)cc1`, the survival was 108% (inactive).

As to `Cc1ccccc1Nc1c(-c2cccnc2)nc2ccc(Cl)cn12`, the survival is 81% (inactive).

In the case of `CCC1=NN(C(=O)Cc2ccccc2)C(O)(c2ccccc2)C1` (stereo unspecified), the survival is 107% (inactive).

As to `COc1ccc(-n2c(=O)c3c(c4cc(OC)ccc4n3C)n(CC(=O)NCC3CCCO3)c2=O)cc1` (stereo unspecified), the survival was 83% (inactive).

For `CCN(CC)S(=O)(=O)c1ccc(C(=O)NCCSc2c(-c3ccc(OC)cc3)[nH]c3ccccc23)cc1`, the survival was 124% (inactive).

In the case of `Clc1cccc(CNc2ncnc3c2nc2n3CCCC2)c1`, the survival is 92% (inactive).

With `COc1cccc(NC(=O)c2cc3c(=O)n(Cc4cccnc4)ccc3nc2C)c1`, the survival was 78% (inactive).

Consider `Cc1cccc(-c2noc(-c3ccc(N4CCCC4)c([N+](=O)[O-])c3)n2)c1`, for which the survival is 81% (inactive).

For the compound `COc1cccc(CNC(=O)C(NS(=O)(=O)c2cccs2)C(C)C)c1` (stereo unspecified), the survival is 94% (inactive).

`O=C(NCCc1ccc(Cl)cc1)c1ccc2c(c1)N(Cc1ccc(Cl)cc1)C(=O)CS2`: the survival was 98% (inactive).

As to `Cc1cccc(NCc2nc3ccccc3n2CCOc2ccccc2C)c1`, the survival is -18% (active).

For `Cc1cc(OCC(=O)NC(Cc2c[nH]c3ccccc23)C(=O)O)ccc1Cl` (stereo unspecified), the survival was 69% (inactive).

For `CC(=O)NCCNc1nc2c(S(=O)(=O)c3ccc(C)c(C)c3)nnn2c2ccc(Cl)cc12`, the survival is 80% (inactive).

Regarding `CCOC(=O)c1ccccc1NC(=O)c1ccncc1`, the survival was 94% (inactive).

As for `CCc1ccc(C2C(C(=O)Nc3ccccc3)=C(C)Nc3c(C(=O)Nc4ccc(C)cc4)cnn32)cc1` (stereo unspecified), the survival was -1% (active).

In the case of `Cc1nn(C(=O)c2ccccc2F)c(C)c1S(=O)(=O)N1CCOCC1`, the survival is 66% (inactive).

As to `CCOC(=O)c1ccccc1NC(=O)C(=O)Nc1ccc2nc3n(c(=O)c2c1)CCCCC3`, the survival was 123% (inactive).

Consider `COc1nnc(-c2ccc(N3CCCCC3)c(NC(=O)c3ccccc3)c2)c2ccccc12`, for which the survival is -6% (active).

`COc1ccc(C2=NN(C(C)=O)C(c3cn(-c4ccccc4)nc3-c3cccs3)C2)cc1` (stereo unspecified): the survival was 127% (inactive).

For the compound `Cc1ccc(S(=O)(=O)N2CCN(Cc3ccccc3Cl)CC2)cc1`, the survival was 19% (active).

With `CC(C)N(C(=O)Cn1cc(S(=O)(=O)Cc2ccc(Br)cc2)c2ccccc21)C(C)C`, the survival was 80% (inactive).

Consider `Cc1cccc(CCn2c(=O)c3ccccc3n(Cc3cccc(F)c3)c2=O)c1`, for which the survival is 82% (inactive).

Consider `CCOc1ccc(C(=O)Nc2ccc(-c3cc4ccccc4oc3=O)cc2)cc1Br`, for which the survival was 75% (inactive).

On to `CC(C)C(c1nnnn1Cc1ccccc1)N1CCCc2ccccc21` (stereo unspecified), for which the survival was 122% (inactive).

In the case of `COc1cc(NC(=O)Cn2nc(C(F)(F)F)c3c2CCCC3)c(OC)cc1Cl`, the survival was 87% (inactive).

Regarding `CCc1ccc(CNc2nc3nc(C)c(Cc4ccccc4)c(=O)n3[nH]2)cc1`, the survival was 93% (inactive).

As to `COc1ccc(-c2nnc3n2N(C(C)=O)C(c2ccc(Cl)c(Cl)c2)=C(C(C)=O)S3)cc1`, the survival is -3% (active).

In the case of `COc1ccc(Cn2c(SCC(=O)N3CCN(c4ccc(F)cc4)CC3)nc3ccccc32)cc1`, the survival is 45% (inactive).

On to `COc1cccc(CN2C(=O)c3ccccc3Sc3ccc(C(=O)OCc4ccco4)cc32)c1`, for which the survival was 72% (inactive).

Turning to `CC1(CCC(=O)O)NNC(=S)NN1`, the survival was 101% (inactive).

Regarding `COc1ccc2c(c1)CC(NC(=O)Nc1ccc(NC(C)=O)cc1)CO2` (stereo unspecified), the survival was 121% (inactive).

For `CCN(C(=O)CCc1nc(-c2ccc(C)cc2)no1)c1cc(C)ccc1C`, the survival was 0% (active).

Regarding `O=C(CCCCCn1c(=O)[nH]c2ccccc2c1=O)NCCc1ccccc1`, the survival was 92% (inactive).

As to `Cc1ccc2nc(Cl)c3cc(C(=O)N4CCCCC4)sc3c2c1`, the survival is -2% (active).

On to `COc1ccc(OC)c(C2NC(=O)NC(C)=C2C(=O)Nc2ccc(F)cc2)c1` (stereo unspecified), for which the survival is 81% (inactive).

On to `COc1ccc(CNC(=O)c2cc3sccc3n2C)cc1`, for which the survival is 67% (inactive).

With `O=C(Cn1c(=O)n(CCc2ccccc2)c(=O)c2cccnc21)Nc1ccc(F)cc1`, the survival was 80% (inactive).

On to `COc1ccc(OC)c(C2c3c(-c4ccc(Br)cc4)n[nH]c3C(=O)N2c2ccc(Cl)cc2)c1` (stereo unspecified), for which the survival is 77% (inactive).

Turning to `CC(C)(C)c1ccc(C2Sc3ccccc3NC3=C2C(=O)c2ccccc23)cc1` (stereo unspecified), the survival is 82% (inactive).

On to `CC(C)(C)c1ccc(S(=O)(=O)NCc2nc3cccnc3n2Cc2ccccc2Cl)cc1`, for which the survival was 14% (active).

For the compound `CCOC(=O)c1ccc(Nc2cc(-c3ccccc3)nc(C)n2)cc1`, the survival was 83% (inactive).

Regarding `CC(C)OCCCNC(=O)Cn1ccc2cc(S(=O)(=O)N3CCCCCC3)ccc21`, the survival was 124% (inactive).

Consider `Cc1ccc(-n2nc(C(=O)N3CCN(c4cc(C)ccc4C)CC3)c3c4ccccc4n(C)c3c2=O)cc1`, for which the survival was 79% (inactive).

Consider `CCOC(=O)c1cnc2c(C(F)(F)F)cccc2c1Nc1cccc(C(=O)OC)c1`, for which the survival is 26% (inactive).

Regarding `Cc1ccc(NC(=O)c2cc(S(=O)(=O)NCCC3=CCCCC3)ccc2F)cc1F`, the survival is 82% (inactive).

For the compound `CCc1ccccc1NC(c1nnc(-c2cccc(F)c2)o1)c1ccc(F)cc1Cl` (stereo unspecified), the survival is 86% (inactive).
